The panel holds about 79,000 compounds, 15% with a hit somewhere; the sample as a whole holds those more often. Values without a mark were called inactive. Activity calls are given as the source filed them. No stated cut-off is given here; in the data, active means growth inhibition above about 70%; inactive means the rest.

The nature of the first assay: NCI Yeast Anticancer Drug Screen. Data for the rad50 strain (AID 155).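 Further: 0% = growth of vehicle-only cultures of the same strain.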 The following applies: S. cerevisiae rad50 strain growth inhibition; at 50.0 µM; hits give high values. In short, it runs like this:
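Inhibition values express reduced yeast growth in compound-treated cultures relative to vehicle-treated controls.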
For the compound `Cc1ncc([N+](=O)[O-])n1C(C)C(=O)Nc1ccc(N(CCCl)CCCl)cc1` (stereo not given), the growth inhibition was -6.2%.

As to `CCC(CC)CNC(=O)C(Cl)Cl`, the growth inhibition is -2.25%.

`CC(CCOc1ccc2ccc(=O)oc2c1)C1=CC(=O)C(C)(C)O1` (stereo not given): the growth inhibition is -6.1%.

Take `COc1ccc2c(c1)CCC1C2CCC2(C)C1CCC21CCNP(=O)(N(CCCl)CCCl)O1` (stereo not given): the growth inhibition was 72% (active).

Take `OC(c1ccccc1)C(Cl)(Cl)Cl` (stereo not given): the growth inhibition is 17.1%.

`CC(=N\[O-])/C(C)=N/[O-].CC(=N\[O-])/C(C)=N/[O-].[Cu+2]`: the growth inhibition was 42.8%.

For the compound `O=C1NC(=O)C(=Cc2ccccn2)C(=O)N1`, the growth inhibition is -0.95%.

On to `O=C(c1ccccc1)C1NC1c1ccccc1` (stereo not given), for which the growth inhibition was 13.8%.

Consider `C[N+]12C(=O)CC3OCC=C4C[N+]5(C)CCC6(c7ccccc71)C2C3C4CC65O` (stereo not given), for which the growth inhibition was -13.8%.

Regarding `CN(N=O)C(=O)ON1C(=O)CCC1=O`, the growth inhibition is 9.65%.

Regarding `NC(=O)Nc1cc(NC(N)=O)cc(N(CCCl)CCCl)c1`, the growth inhibition is -7%.

For the compound `c1ccc2c(C3N4CCCN3CC4)c[nH]c2c1` (stereo not given), the growth inhibition is -0.2%.

As for `O=C1CCCCC1CN1CCCCC1` (stereo not given), the growth inhibition was 4.8%.

For `Cc1ccc(NC(=O)N(C)N=O)cc1`, the growth inhibition is -3.5%.

Regarding `O=C(N/N=C/c1cc(Cl)cc(Cl)c1[O-])c1ccccc1O.O=C(N/N=C/c1cc(Cl)cc(Cl)c1[O-])c1ccccc1O.[Ni+2]`, the growth inhibition was -8.75%.

Regarding `CC(Cl)CN(CC(C)Cl)C(=O)Oc1ccc(CC(N)C(=O)O)cc1` (stereo not given), the growth inhibition is 31.1%.

Regarding `N=C(N)n1cc(/C=N/N=C(N)N)cn1`, the growth inhibition was -4.4%.

As to `CC1(C)OC2COC(CN=[N+]=[N-])C2O1` (stereo not given), the growth inhibition is 14.4%.

Consider `N=C(N)N.[O]=[Cr](=[O])([OH])[OH]`, for which the growth inhibition is 29.4%.

With `O=C(O)C(=O)O.[Co].[NH-]CC[NH-].[NH-]CC[NH-]`, the growth inhibition is 4.9%.

`O=[N+]([O-])c1ccc(Cl)c(OCCCOc2ccc(S(=O)(=O)F)cc2)c1`: the growth inhibition was -8.7%.

For `CC1(C)N=C(N)N=C(N)N1c1ccc(OCCCOc2ccc(S(=O)(=O)F)cc2)cc1`, the growth inhibition was 35.1%.

As to `O=P1(N2CCCCC2)OCC2(CO1)COP(=O)(N1CCCCC1)OC2` (stereo not given), the growth inhibition is -7.15%.

For the compound `COC(=O)CP(=O)(OC)OC`, the growth inhibition was 5.3%.

Consider `Cc1nccc2c1[nH]c1ccccc12`, for which the growth inhibition is 6.5%.

In the case of `O=S(=O)(c1ccccc1)c1ccccc1`, the growth inhibition is -2.9%.

Take `COC(=O)CCSP(=S)(Oc1ccccc1)Oc1ccccc1`: the growth inhibition was -0.2%.

`NC(CP(=O)(O)O)C(=O)O` (stereo not given): the growth inhibition was 0.4%.

Regarding `CCOC(=O)C(Br)CBr` (stereo not given), the growth inhibition is 6.35%.

On to `Clc1ccc(C(Cl)(Cl)Cl)c(Cl)c1`, for which the growth inhibition is 9%.

On to `C1CN([PH+](N2CC2)N2CC2)CCO1.C1CN([PH+](N2CC2)N2CC2)CCO1.[Cl][Pt][Cl]`, for which the growth inhibition is 5.3%.

As to `CCOC(=O)c1ccccc1C(=O)OCC`, the growth inhibition was 6.25%.

Regarding `ICc1nc2ccccc2[nH]1`, the growth inhibition was 15.6%.

For the compound `COc1ccc(CC(N)c2nn[nH]n2)cc1` (stereo not given), the growth inhibition was 4.1%.

`ClC1OC(Cl)(Cl)C(Cl)(Cl)OC1(Cl)Cl` (stereo not given): the growth inhibition is 7.7%.

As for `Oc1ccc(Cl)cc1Br`, the growth inhibition was -2.4%.

On to `CC1CC(O)C(=O)C(O[C@@H]2C[C@@H]3CC[C@@H]4[C@H](CC[C@]5(C)C(C6=CC(=O)OC6)CC[C@]45O)[C@@]3(C=O)C[C@H]2O)O1` (stereo not given in full), for which the growth inhibition was 7.95%.

`NNc1nncn1N`: the growth inhibition is -5.25%.

`COc1ccc2[se]c(C)nc2c1`: the growth inhibition was -26.2%.

As for `NC1=C(c2nc(-c3cc4ccccc4oc3=O)cs2)C(c2ccco2)c2c(c3ccccc3oc2=O)O1` (stereo not given), the growth inhibition was -3.15%.

The nature of another assay: NCI Yeast Anticancer Drug Screen. Data for the mec2-1 strain (AID 157). The following applies: S. cerevisiae mec2-1 strain, at 50.0 µM, hits give high values. The gist of the method: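 Using mec2-1 yeast: add compound, measure growth, express inhibition versus vehicle-treated cultures.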
In the case of `Cc1ncc([N+](=O)[O-])n1C(C)C(=O)Nc1ccc(N(CCCl)CCCl)cc1` (stereo not given), the growth inhibition was 10.3%.

`CCC(CC)CNC(=O)C(Cl)Cl`: the growth inhibition is -9.8%.

On to `CC(CCOc1ccc2ccc(=O)oc2c1)C1=CC(=O)C(C)(C)O1` (stereo not given), for which the growth inhibition was -8.3%.

Consider `COc1ccc2c(c1)CCC1C2CCC2(C)C1CCC21CCNP(=O)(N(CCCl)CCCl)O1` (stereo not given), for which the growth inhibition is 31.4%.

On to `OC(c1ccccc1)C(Cl)(Cl)Cl` (stereo not given), for which the growth inhibition was -10.8%.

On to `CC(=N\[O-])/C(C)=N/[O-].CC(=N\[O-])/C(C)=N/[O-].[Cu+2]`, for which the growth inhibition is 22.9%.

In the case of `O=C1NC(=O)C(=Cc2ccccn2)C(=O)N1`, the growth inhibition is -25%.

Take `O=C(c1ccccc1)C1NC1c1ccccc1` (stereo not given): the growth inhibition was 39.4%.

Regarding `C[N+]12C(=O)CC3OCC=C4C[N+]5(C)CCC6(c7ccccc71)C2C3C4CC65O` (stereo not given), the growth inhibition is -34.5%.

Take `CN(N=O)C(=O)ON1C(=O)CCC1=O`: the growth inhibition was 7.55%.

Take `NC(=O)Nc1cc(NC(N)=O)cc(N(CCCl)CCCl)c1`: the growth inhibition is -19.7%.

As for `c1ccc2c(C3N4CCCN3CC4)c[nH]c2c1` (stereo not given), the growth inhibition is -15.7%.

Regarding `O=C1CCCCC1CN1CCCCC1` (stereo not given), the growth inhibition is -3.2%.

`Cc1ccc(NC(=O)N(C)N=O)cc1`: the growth inhibition is 5.5%.

With `O=C(N/N=C/c1cc(Cl)cc(Cl)c1[O-])c1ccccc1O.O=C(N/N=C/c1cc(Cl)cc(Cl)c1[O-])c1ccccc1O.[Ni+2]`, the growth inhibition was -15.8%.

As to `CC(Cl)CN(CC(C)Cl)C(=O)Oc1ccc(CC(N)C(=O)O)cc1` (stereo not given), the growth inhibition was 0.7%.

Take `N=C(N)n1cc(/C=N/N=C(N)N)cn1`: the growth inhibition was -4.35%.

Turning to `CC1(C)OC2COC(CN=[N+]=[N-])C2O1` (stereo not given), the growth inhibition was 8.65%.

`N=C(N)N.[O]=[Cr](=[O])([OH])[OH]`: the growth inhibition was -39.9%.

With `O=C(O)C(=O)O.[Co].[NH-]CC[NH-].[NH-]CC[NH-]`, the growth inhibition is 13.4%.

In the case of `O=[N+]([O-])c1ccc(Cl)c(OCCCOc2ccc(S(=O)(=O)F)cc2)c1`, the growth inhibition is -6.9%.

For the compound `CC1(C)N=C(N)N=C(N)N1c1ccc(OCCCOc2ccc(S(=O)(=O)F)cc2)cc1`, the growth inhibition is 72.8% (active).

Turning to `O=P1(N2CCCCC2)OCC2(CO1)COP(=O)(N1CCCCC1)OC2` (stereo not given), the growth inhibition is -0.6%.

Turning to `COC(=O)CP(=O)(OC)OC`, the growth inhibition was -24.1%.

For the compound `Cc1nccc2c1[nH]c1ccccc12`, the growth inhibition was 5.7%.

With `O=S(=O)(c1ccccc1)c1ccccc1`, the growth inhibition is 1.55%.

In the case of `COC(=O)CCSP(=S)(Oc1ccccc1)Oc1ccccc1`, the growth inhibition is 7.85%.

Take `NC(CP(=O)(O)O)C(=O)O` (stereo not given): the growth inhibition was 5.7%.

For the compound `CCOC(=O)C(Br)CBr` (stereo not given), the growth inhibition is -17.9%.

In the case of `Clc1ccc(C(Cl)(Cl)Cl)c(Cl)c1`, the growth inhibition was 6.35%.

Take `C1CN([PH+](N2CC2)N2CC2)CCO1.C1CN([PH+](N2CC2)N2CC2)CCO1.[Cl][Pt][Cl]`: the growth inhibition was 26.6%.

As for `CCOC(=O)c1ccccc1C(=O)OCC`, the growth inhibition is -2.65%.

As for `ICc1nc2ccccc2[nH]1`, the growth inhibition is -3.6%.

`COc1ccc(CC(N)c2nn[nH]n2)cc1` (stereo not given): the growth inhibition was -1%.

Take `ClC1OC(Cl)(Cl)C(Cl)(Cl)OC1(Cl)Cl` (stereo not given): the growth inhibition is 3.75%.

Regarding `Oc1ccc(Cl)cc1Br`, the growth inhibition was -14.6%.

Consider `CC1CC(O)C(=O)C(O[C@@H]2C[C@@H]3CC[C@@H]4[C@H](CC[C@]5(C)C(C6=CC(=O)OC6)CC[C@]45O)[C@@]3(C=O)C[C@H]2O)O1` (stereo not given in full), for which the growth inhibition is 8.5%.

Consider `NNc1nncn1N`, for which the growth inhibition was -10.9%.

`COc1ccc2[se]c(C)nc2c1`: the growth inhibition is -35.1%.

Regarding `NC1=C(c2nc(-c3cc4ccccc4oc3=O)cs2)C(c2ccco2)c2c(c3ccccc3oc2=O)O1` (stereo not given), the growth inhibition is -9.9%.

The values above are taken from PubChem BioAssay (NCI).
